What all share (set-up): scale not given: direction of the effect not stated beside the values
In experiment [1] the target is Protein translocase subunit SecA (Escherichia coli (strain K12)) (UniProt P10408). Kind of experiment: Assay to Identify E. coli SecA ATPase Inhibitors. In kind it is functional. Conditions: 30 µM.
Experiment [2] deals with T1, Ubiquitin-activating enzyme e1, putative (Leishmania donovani (strain BPK282A1)) (UniProt E9BSI1).
T1 sequence (whole entry): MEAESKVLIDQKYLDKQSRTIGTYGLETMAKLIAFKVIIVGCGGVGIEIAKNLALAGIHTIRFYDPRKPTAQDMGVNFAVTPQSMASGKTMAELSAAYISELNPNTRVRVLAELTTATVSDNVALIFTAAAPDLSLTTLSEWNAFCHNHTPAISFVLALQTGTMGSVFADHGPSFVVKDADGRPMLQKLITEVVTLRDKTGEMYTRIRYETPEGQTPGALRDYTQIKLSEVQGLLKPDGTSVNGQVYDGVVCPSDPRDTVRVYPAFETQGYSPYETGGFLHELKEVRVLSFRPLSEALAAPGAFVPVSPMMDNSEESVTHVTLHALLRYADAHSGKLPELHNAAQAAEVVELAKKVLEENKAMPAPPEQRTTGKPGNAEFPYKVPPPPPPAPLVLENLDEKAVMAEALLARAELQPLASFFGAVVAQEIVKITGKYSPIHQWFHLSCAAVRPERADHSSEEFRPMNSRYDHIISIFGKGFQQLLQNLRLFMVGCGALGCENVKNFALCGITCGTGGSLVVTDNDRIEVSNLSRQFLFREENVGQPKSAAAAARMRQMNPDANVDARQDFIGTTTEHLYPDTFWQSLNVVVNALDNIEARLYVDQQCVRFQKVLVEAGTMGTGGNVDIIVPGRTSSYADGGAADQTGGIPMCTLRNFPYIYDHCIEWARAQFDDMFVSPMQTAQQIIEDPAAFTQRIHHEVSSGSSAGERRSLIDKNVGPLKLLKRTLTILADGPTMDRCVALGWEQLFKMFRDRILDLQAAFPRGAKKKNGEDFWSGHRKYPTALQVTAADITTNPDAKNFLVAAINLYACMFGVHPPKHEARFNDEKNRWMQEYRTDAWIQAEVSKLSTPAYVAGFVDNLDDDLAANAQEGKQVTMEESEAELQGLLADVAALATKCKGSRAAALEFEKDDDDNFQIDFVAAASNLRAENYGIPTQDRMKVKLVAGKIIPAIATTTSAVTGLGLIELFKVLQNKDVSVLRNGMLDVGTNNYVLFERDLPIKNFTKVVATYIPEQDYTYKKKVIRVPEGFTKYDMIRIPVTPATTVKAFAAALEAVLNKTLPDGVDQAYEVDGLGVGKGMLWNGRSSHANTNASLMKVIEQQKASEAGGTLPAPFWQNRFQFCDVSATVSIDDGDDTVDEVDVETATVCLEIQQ
Kind of experiment: Leishmania donovani Ubiquitin Activating Enzyme (LdE1). In kind it is functional. The note with it: 30 µM.

Experiment [3] addresses AMP-activated protein kinase, AMPK (Homo sapiens) (UniProt P54646+O43741+P54619+Q9UGJ0+Q9Y478+Q13131+Q9UGI9). Kind of experiment: AMP-dependent Kinase enzyme assay. An in vitro enzyme assay that detects ADP turnover that is directly proportional to AMPK activity. This uses naive AMPK that is activated during the assay with MK-8722. Format: functional. The note with it: 30 µM.

For experiment [4], the target named is Sialic acid-binding Ig-like lectin 9 (Homo sapiens) (UniProt Q9Y336). Description: Hs-Siglec9 ALPHAscreen SOP 20170721. The note with it: 10 µM. In general terms: Bead proximity is the source of the signal in Alpha formats.
Sequence of Sialic acid-binding Ig-like lectin 9 (Homo sapiens) (Q9Y336 whole entry): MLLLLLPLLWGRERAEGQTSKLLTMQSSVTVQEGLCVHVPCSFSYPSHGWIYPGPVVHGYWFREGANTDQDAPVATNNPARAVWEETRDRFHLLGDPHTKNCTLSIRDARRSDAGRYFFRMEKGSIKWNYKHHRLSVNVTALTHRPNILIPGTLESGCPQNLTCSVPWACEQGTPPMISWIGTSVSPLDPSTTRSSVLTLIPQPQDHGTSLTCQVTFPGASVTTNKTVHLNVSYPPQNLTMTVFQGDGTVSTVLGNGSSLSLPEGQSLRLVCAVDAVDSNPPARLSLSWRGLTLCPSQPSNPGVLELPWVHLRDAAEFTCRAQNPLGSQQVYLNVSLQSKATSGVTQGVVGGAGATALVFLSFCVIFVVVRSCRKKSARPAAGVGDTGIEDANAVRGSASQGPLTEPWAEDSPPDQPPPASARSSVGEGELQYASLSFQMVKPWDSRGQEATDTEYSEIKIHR
In the next experiment the test system is Trypanosoma cruzi. Description: Trypanosoma cruzi phosphomannomutase and mannose-1-phosphate guanylyltransferase assay. Format: functional. Conditions: 10 µM.
In experiment [5] the target is T2, Arginase-2, mitochondrial (Homo sapiens) (UniProt P78540).
T2 sequence (whole entry): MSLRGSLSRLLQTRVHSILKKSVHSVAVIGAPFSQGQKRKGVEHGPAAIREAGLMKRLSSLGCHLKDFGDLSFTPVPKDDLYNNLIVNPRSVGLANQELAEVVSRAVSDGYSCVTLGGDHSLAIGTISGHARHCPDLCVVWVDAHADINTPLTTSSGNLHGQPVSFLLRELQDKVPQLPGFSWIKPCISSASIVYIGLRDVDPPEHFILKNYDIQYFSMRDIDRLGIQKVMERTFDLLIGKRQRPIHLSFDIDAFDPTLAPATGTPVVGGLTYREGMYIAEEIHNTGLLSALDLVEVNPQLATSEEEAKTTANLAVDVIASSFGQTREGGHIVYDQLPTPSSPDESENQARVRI
Kind of experiment: in vitro enzyme assay to detect the production of urea directly proportional to the activity of Arginase II. Also: in the data most compounds retested in dose-response had high values. Format: functional. The note with it: 33.3 µM.

In experiment [6] the target is T3, Proteasome subunit beta (Trypanosoma cruzi) (UniProt O96673).
T3 sequence (whole entry): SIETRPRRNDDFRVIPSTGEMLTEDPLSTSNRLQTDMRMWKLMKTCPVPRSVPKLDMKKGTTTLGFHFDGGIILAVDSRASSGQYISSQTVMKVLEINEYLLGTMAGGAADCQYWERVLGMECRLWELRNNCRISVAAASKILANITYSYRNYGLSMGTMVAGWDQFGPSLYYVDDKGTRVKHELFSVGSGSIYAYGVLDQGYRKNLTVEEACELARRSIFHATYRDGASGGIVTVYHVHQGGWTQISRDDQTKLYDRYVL
Description: Trypanosoma cruzi proteasome chymotrypsin-like activity (TcProtChymo) assay. Also: in the data most compounds retested in dose-response had high values. Conditions: 9.37 µM. Format: functional.

The species named for the next experiment is Homo sapiens. Description: To identify inhibition of the IFN signalling (Jak-Stat) pathway via expression of an eGFP reporter gene under the control of an IFN-stimulated response element (ISRE) containing MxA promoter. In kind it is functional. Conditions: 30 µM. Background: In a reporter assay the amount or activity of a reporter protein is the signal.

For experiment [7], the target named is T4, Tyrosyl-tRNA synthetase, putative (Trypanosoma cruzi (strain CL Brener)) (UniProt Q4DSP6).
T4 sequence (whole entry): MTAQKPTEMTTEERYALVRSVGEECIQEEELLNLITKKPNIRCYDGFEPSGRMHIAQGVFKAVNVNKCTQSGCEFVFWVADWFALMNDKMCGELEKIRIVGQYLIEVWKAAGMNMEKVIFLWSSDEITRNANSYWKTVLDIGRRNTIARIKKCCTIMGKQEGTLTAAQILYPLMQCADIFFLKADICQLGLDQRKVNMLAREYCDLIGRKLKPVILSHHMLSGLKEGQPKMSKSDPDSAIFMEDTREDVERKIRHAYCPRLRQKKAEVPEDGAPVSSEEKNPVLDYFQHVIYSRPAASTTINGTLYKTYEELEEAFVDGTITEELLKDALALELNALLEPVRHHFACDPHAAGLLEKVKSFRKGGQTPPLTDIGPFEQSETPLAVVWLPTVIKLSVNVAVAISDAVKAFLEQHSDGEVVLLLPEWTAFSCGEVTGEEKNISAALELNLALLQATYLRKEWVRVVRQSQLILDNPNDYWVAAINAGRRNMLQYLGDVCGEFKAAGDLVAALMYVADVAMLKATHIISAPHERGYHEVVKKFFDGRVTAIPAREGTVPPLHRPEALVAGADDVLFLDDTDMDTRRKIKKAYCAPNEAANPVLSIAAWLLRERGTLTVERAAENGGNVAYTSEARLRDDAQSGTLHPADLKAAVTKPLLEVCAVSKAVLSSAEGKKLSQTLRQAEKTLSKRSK
Kind of experiment: Trypanosoma cruzi tyrosyl tRNA synthetase (TcYRS) _High Tyrosine SOP. Also: in the data most compounds retested in dose-response had high values. Format: functional. The note with it: 30 µM.

Experiment [8] deals with T4, Tyrosyl-tRNA synthetase, putative (Trypanosoma cruzi (strain CL Brener)). Description: Trypanosoma cruzi tyrosyl tRNA synthetase (TcYRS) SOP. Format: functional. Conditions: 30 µM.
In experiment [9] the target is Chromo domain-containing protein 1 (Saccharomyces cerevisiae (strain ATCC 204508 / S288c) (Baker's yeast)) (UniProt P32657). Description: ScCHD-1 Enzyme Inhibition Assay. Also: in the data most compounds retested in dose-response had high values. In kind it is functional. The note with it: 30 µM.
Sequence of Chromo domain-containing protein 1 (Saccharomyces cerevisiae (strain ATCC 204508 / S288c) (Baker's yeast)) (P32657 whole entry, the tested form may be a part): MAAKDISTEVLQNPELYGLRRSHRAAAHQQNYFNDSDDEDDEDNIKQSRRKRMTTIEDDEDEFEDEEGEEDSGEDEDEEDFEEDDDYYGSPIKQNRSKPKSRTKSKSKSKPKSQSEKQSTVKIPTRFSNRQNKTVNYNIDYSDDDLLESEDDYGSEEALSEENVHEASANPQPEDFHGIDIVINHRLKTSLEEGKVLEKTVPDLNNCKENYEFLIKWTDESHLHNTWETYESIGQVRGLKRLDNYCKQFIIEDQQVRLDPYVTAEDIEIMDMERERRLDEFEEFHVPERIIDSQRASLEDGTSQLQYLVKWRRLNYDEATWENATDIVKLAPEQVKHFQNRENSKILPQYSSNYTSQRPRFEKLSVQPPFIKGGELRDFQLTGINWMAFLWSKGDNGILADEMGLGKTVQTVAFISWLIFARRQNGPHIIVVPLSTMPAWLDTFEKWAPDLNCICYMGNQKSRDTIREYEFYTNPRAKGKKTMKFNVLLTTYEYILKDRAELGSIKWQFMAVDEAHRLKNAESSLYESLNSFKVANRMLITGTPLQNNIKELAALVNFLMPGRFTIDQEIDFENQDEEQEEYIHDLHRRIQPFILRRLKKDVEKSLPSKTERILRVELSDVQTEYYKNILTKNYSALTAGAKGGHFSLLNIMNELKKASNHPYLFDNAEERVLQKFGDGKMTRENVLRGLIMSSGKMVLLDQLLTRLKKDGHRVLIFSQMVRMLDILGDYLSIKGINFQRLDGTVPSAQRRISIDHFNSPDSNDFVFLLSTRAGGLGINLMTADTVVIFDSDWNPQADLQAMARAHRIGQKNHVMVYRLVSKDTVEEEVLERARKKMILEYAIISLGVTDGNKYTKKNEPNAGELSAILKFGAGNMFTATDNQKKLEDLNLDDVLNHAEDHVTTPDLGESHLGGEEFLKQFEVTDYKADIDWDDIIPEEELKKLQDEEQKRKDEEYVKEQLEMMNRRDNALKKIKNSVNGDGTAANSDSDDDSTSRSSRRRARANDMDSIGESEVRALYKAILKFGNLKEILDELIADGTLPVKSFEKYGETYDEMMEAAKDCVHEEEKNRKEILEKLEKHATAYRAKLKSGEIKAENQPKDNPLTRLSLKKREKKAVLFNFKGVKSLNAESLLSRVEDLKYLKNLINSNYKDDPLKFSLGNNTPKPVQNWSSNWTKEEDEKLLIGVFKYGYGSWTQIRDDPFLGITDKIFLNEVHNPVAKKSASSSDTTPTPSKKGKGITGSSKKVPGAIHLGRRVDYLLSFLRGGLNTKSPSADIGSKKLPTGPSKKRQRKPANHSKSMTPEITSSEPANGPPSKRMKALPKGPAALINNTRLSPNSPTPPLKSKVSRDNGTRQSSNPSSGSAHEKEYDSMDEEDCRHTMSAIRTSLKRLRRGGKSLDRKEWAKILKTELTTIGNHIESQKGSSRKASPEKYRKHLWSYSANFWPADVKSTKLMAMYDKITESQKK

The structures appear in SMILES notation. For some of these results: Potency and affinity values are given separately.

Sequence of Protein translocase subunit SecA (Escherichia coli (strain K12)) (P10408 whole entry): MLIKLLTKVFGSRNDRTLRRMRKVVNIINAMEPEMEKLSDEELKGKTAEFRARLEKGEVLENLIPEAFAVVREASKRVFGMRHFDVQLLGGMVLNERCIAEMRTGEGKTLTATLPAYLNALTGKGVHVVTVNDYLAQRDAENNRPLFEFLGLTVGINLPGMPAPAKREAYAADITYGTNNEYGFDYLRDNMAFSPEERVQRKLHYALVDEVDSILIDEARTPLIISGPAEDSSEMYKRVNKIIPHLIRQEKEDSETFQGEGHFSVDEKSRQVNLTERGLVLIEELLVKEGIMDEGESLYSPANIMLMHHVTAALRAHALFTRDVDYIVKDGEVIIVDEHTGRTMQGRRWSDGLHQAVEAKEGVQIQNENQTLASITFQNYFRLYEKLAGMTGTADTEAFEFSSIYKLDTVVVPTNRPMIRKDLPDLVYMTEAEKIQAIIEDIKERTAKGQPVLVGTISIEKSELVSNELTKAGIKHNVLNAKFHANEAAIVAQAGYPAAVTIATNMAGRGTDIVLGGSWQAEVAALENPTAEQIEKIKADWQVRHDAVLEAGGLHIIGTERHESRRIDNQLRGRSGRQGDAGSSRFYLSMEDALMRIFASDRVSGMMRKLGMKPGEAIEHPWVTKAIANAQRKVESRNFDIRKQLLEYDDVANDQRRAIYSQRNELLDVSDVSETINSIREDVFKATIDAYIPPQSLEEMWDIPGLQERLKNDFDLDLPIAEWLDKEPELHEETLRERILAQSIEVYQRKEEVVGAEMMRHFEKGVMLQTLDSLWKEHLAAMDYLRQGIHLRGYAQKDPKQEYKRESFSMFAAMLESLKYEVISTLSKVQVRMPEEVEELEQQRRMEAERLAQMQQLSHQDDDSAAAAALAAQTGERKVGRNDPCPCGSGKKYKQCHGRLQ

With `CCc1nccn1C1CCCN(C(=O)c2cn3c(C)cccc3n2)C1` (stereo unspecified), the Percent Effect in experiment [1] is -5.71%; in experiment [2] it was 10.5%; in experiment [3] it was -0.577%; in experiment [4], 8.35%; in the experiment on Trypanosoma cruzi, 3.6%; in experiment [5], -9.47%. Moreover, the Percent Effect in [6] is 6.04%; in the experiment filed under Homo sapiens, -0.411%; in [7], 3.19%; in [8], 15.6%; in experiment [9], -1.12%.

As for `O=C(O)[C@@H]1CN(C(=O)c2cc(C3CC3)n[nH]2)C[C@H]1c1cccc(F)c1`, the Percent Effect is -3.18% in experiment [1]; 16.4% in experiment [2]; -3.35% in [3]; 7.52% in experiment [4]; 2.98% in the experiment with Trypanosoma cruzi; -7.58% in [5]. Besides, the Percent Effect in experiment [6] was 14.5%; in the experiment filed under Homo sapiens, -4.38%; in experiment [7] it was 3.12%; in experiment [8], 21%; in experiment [9] it was -6.55%.

Turning to `NCC1Cn2nnc(-c3cccc(F)c3)c2CO1` (stereo unspecified), the Percent Effect in [1] is -1.49%; in experiment [2], -20.8%; in experiment [3], 2.11%; in experiment [4], 0.572%; in the experiment on Trypanosoma cruzi, 8.75%; in [5] it was -1.38%. In addition, the Percent Effect in experiment [6] was 7.99%; in the experiment listed under Homo sapiens it was -8.6%; in experiment [7], 3.23%; in experiment [8], 3.7%; in experiment [9], -4.31%.

On to `Cc1ccc(Nc2nccc(C3CCCN(CC(=O)N(C)C)C3)n2)nc1` (stereo unspecified), for which the Percent Effect in experiment [1] was -5.52%; in experiment [2], 5.33%; in experiment [3], -1.77%; in [4] it was 6.73%; with Trypanosoma cruzi, 5.51%; in [5], -6.76%. In addition, the Percent Effect was 13.8% in [6]; -1.72% in the experiment listed under Homo sapiens; 11.7% in experiment [7]; 19.2% in [8]; -2.77% in experiment [9].

`O=C([C@H]1C[C@H]2OCC[C@H]2N(CCc2ccccc2)C1)N1CCCCO1`: the Percent Effect in experiment [1] is -4.49%; in [2], 5.41%; in experiment [3], 7.77%; in experiment [4] it was -1.67%; in the experiment with Trypanosoma cruzi, -0.0978%; in experiment [5] it was 3.5%. Besides, the Percent Effect in experiment [6] is 11.4%; in the experiment filed under Homo sapiens, -14.2%; in experiment [7], 5.41%; in experiment [8], 15.4%; in [9], 6.02%.

With `CC1COCCN1Cc1nc(-c2cccc(Br)c2)no1` (stereo unspecified), the Percent Effect in [1] was -3.43%; in experiment [2], 13.5%; in experiment [3] it was 7.49%; in experiment [4], 1.61%; in the experiment on Trypanosoma cruzi, -8.4%; in experiment [5], 2%. For the same molecule, the Percent Effect was 17.7% in experiment [6]; 24.7% in the experiment filed under Homo sapiens; 0.493% in [7]; 1.24% in experiment [8]; -8.7% in experiment [9].

Turning to `COC(=O)CCN1CCCC1c1cccc2c1OCCO2` (stereo unspecified), the Percent Effect in experiment [1] is -3.03%; in [2], -2.67%; in experiment [3] it was -0.184%; in [4] it was 36%; in the experiment with Trypanosoma cruzi, -0.682%; in [5] it was -2.6%. The Percent Effect in experiment [6] was -1.92%; in the experiment filed under Homo sapiens it was 5.8%; in experiment [7] it was 3.83%; in experiment [8], 3.7%; in experiment [9] it was 3.53%.

Turning to `Cc1nc(CNCC2CCCN2c2cccnn2)cs1` (stereo unspecified), the Percent Effect in experiment [1] was -2.04%; in experiment [2] it was -2.63%; in experiment [3], 1.93%; in [4] it was 0.202%; with Trypanosoma cruzi it was -3.38%; in experiment [5] it was 6.51%. Further, the Percent Effect in [6] was -1.84%; in the experiment listed under Homo sapiens, 14.7%; in experiment [7], 2.45%; in experiment [8] it was 0%; in [9] it was 4.5%.

As for `CCNC(=O)c1cnc(Cc2ccc(F)cc2)s1`, the Percent Effect in experiment [1] is -3.2%; in experiment [2] it was -2.67%; in experiment [3], 3.74%; in [4], 1.03%; in the experiment with Trypanosoma cruzi it was -1.27%; in experiment [5], 4.17%. Also, the Percent Effect is 8.72% in experiment [6]; 14.1% in the experiment filed under Homo sapiens; 3.83% in experiment [7]; 8.64% in [8]; -2.95% in experiment [9].

In the case of `CC(C)n1ncc2cc(NC(=O)N3CCC(N4CCCC4)C3)cnc21` (stereo unspecified), the Percent Effect was -1.2% in experiment [1]; -5.41% in experiment [2]; -12.5% in experiment [3]; 7.73% in experiment [4]; 4.74% in the experiment on Trypanosoma cruzi; -5.73% in experiment [5]. Moreover, the Percent Effect in [6] was 12%; in the experiment filed under Homo sapiens, 3.87%; in experiment [7], -7.92%; in experiment [8], 23.2%; in [9], -5.17%.

As to `Cn1ccnc1CN1CCCC(Cc2ccccn2)C1` (stereo unspecified), the Percent Effect in [1] was -7.44%; in [2], 20.3%; in experiment [3], -4.84%; in experiment [4] it was 1.21%; in the experiment with Trypanosoma cruzi, 4.94%; in experiment [5], -2.55%. Further, the Percent Effect was 13.6% in experiment [6]; 1.89% in the experiment listed under Homo sapiens; 4.3% in experiment [7]; 16.9% in experiment [8]; -20.2% in experiment [9].

The values above are taken from ChEMBL document CHEMBL3988442, “University of Dundee, Small-Polar-MMV Screening Library” (2021).
